The results in this text go back to PubChem BioAssay.

Where “and” joins values, the source holds several entries; their conditions need not be identical. Equal entries are not always repeated. Calls of active or inactive are those of the source.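 Rule for the calls: active = visual image review flags a hit and inhibition of aggregation exceeds 20%; inconclusive = visual hit but inhibition at or below 20%; inactive = no hit on visual image review.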

The assay is described as follows: reduction of polyQ htt aggregates in cells – imaging, exon1htt(103Q)mCFP cells, high-content imaging, primary screen (AID 483).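 For nuclei count: percent of the per-plate median nuclei count of sample wells.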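 Note: compound exposure lasted 3 days before fixation.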 The note with it: exon1htt(103Q)mCFP cell line, aggregate imaging, at 2 µM; inhibition of aggregation: stronger effect = higher value; nuclei count: measured here: cell count, toxicity.
With `CN1Cc2c(N)cccc2C(c2ccccc2)C1` (stereo not given), the nuclei count amounted to 95.3% and the inhibition of aggregation was 5.1% (inactive).

As to `Cc1cn([C@H]2C=C[C@@H](CO)O2)c(=O)[nH]c1=O`, the inhibition of aggregation is -10.6% (inactive) and the nuclei count stood at 106%.

In the case of `COC(=O)c1ccc(N2C(=O)CC(N3CCN(C(=O)c4ccco4)CC3)C2=O)cc1` (stereo not given), the nuclei count worked out at 103% and the inhibition of aggregation is 0.2% (inactive).

`C[C@H]1C[C@H]2[C@@H]3CCC4=CC(=O)C=C[C@]4(C)[C@@]3(Cl)[C@@H](O)C[C@]2(C)[C@@]1(O)C(=O)CO`: the nuclei count was found to be 69.5% and the inhibition of aggregation is -11.8% (inactive).

On to `CCCC1O[C@@H]2C[C@H]3[C@@H]4CCC5=CC(=O)C=C[C@]5(C)[C@H]4[C@@H](O)C[C@]3(C)[C@]2(C(=O)CO)O1` (stereo not given in full), for which the nuclei count was found to be 58% and the inhibition of aggregation is -17.2% (inactive).

For the molecule `CNCCC(Oc1ccc(C(F)(F)F)cc1)c1ccccc1` (stereo not given), the inhibition of aggregation is 10.2% (inactive) and the nuclei count came out at 100%.

For the molecule `Clc1ccc(Cn2c(CN3CCCC3)nc3ccccc32)cc1`, the nuclei count is 112% and the inhibition of aggregation was 13.4% (inactive).

Take `CC(C)NCC(O)COc1ccc(CC(N)=O)cc1` (stereo not given): the nuclei count is 97.3% and the inhibition of aggregation is -3.8% (inactive).

In the case of `CC(C)C[C@H]1C(=O)N2CCC[C@H]2[C@]2(O)O[C@](NC(=O)[C@@H]3C=C4c5cccc6[nH]c(Br)c(c56)CC4N(C)C3)(C(C)C)C(=O)N12` (stereo not given in full), the inhibition of aggregation was -4% (inactive) and the nuclei count came out at 96.5%.

Regarding `CCOC(=O)c1cc2c(=O)n3cccc(C)c3nc2n(CCc2ccccc2)c1=N`, the inhibition of aggregation was -9% (inactive) and the nuclei count was 86.6%.

As to `CC(=O)OCC1=C(C(=O)O)N2C(=O)[C@@H](NC(=O)Cc3cccs3)[C@H]2SC1`, the inhibition of aggregation was -14.4% (inactive) and the nuclei count amounted to 85.4%.

For the molecule `Cc1cccc(Nc2ccccc2C(=O)O)c1C`, the inhibition of aggregation is -13.5% (inactive) and the nuclei count turned out to be 100%.

For `CC(COc1ccccc1)N(CCCl)Cc1ccccc1` (stereo not given), the inhibition of aggregation is 3.6% (inactive) and the nuclei count was determined as 91.3%.

Regarding `Cc1cc(C)nc(NS(=O)(=O)c2ccc(N)cc2)n1`, the nuclei count was 104% and the inhibition of aggregation is -9.6% (inactive).

In the case of `COc1cc(C2C(C#N)=C(N)Oc3cc(N)ccc32)cc(OC)c1OC` (stereo not given), the inhibition of aggregation was -94.1% (inactive) and the nuclei count worked out at 1.6%.

On to `CN(C)CCCC1(c2ccc(F)cc2)OCc2cc(C#N)ccc21` (stereo not given), for which the nuclei count is 103% and the inhibition of aggregation was -40.9% (inactive).

Turning to `CCCc1cc(=O)[nH]c(=S)[nH]1`, the nuclei count was found to be 105% and the inhibition of aggregation is 6.2% (inactive).

With `CN(C)CCOC(C)(c1ccccc1)c1ccccn1` (stereo not given), the inhibition of aggregation was 21.5% (inactive) and the nuclei count stood at 111%.

Regarding `CCCCNC(=O)NS(=O)(=O)c1ccc(C)cc1`, the inhibition of aggregation was 10.9% (inactive) and the nuclei count worked out at 99.2%.

`CC(=O)[C@@]1(O)CC[C@H]2[C@@H]3C[C@H](C)C4=CC(=O)C=C[C@]4(C)[C@@]3(F)[C@@H](O)C[C@@]21C`: the inhibition of aggregation was 10.8% (inactive) and the nuclei count came out at 60.1%.

Take `O=C1NC(=O)C(c2ccccc2)(c2ccccc2)N1`: the inhibition of aggregation is -21.7% (inactive) and the nuclei count was found to be 101%.

For `CC(C)(C)NC[C@H](O)COc1nsnc1N1CCOCC1`, the inhibition of aggregation was -13.8% (inactive) and the nuclei count is 102%.

For the molecule `O=C(O)CCC(=O)Nc1ccc(S(=O)(=O)Nc2nccs2)cc1`, the nuclei count was found to be 93.6% and the inhibition of aggregation was -13.3% (inactive).

Turning to `Cc1cc(C(C)(C)C)cc(C)c1CC1=NCCN1`, the inhibition of aggregation was 8.7% (inactive) and the nuclei count stood at 94.6%.

Consider `CN(C)CCCN1c2ccccc2Sc2ccccc21`, for which the nuclei count came to 100% and the inhibition of aggregation is 3.5% (inactive).

On to `Nc1ccc(C(=O)O)c(O)c1`, for which the nuclei count was 99.9% and 81.7%; the inhibition of aggregation is 3.1% (inactive) and 6.7% (inactive).

In the case of `CC(=O)[C@H]1CC[C@H]2[C@@H]3CCC4=CC(=O)CC[C@]4(C)[C@H]3CC[C@]12C`, the nuclei count came to 74.7% and the inhibition of aggregation is -5.3% (inactive).

With `O=c1n(CCCN2CCN(c3cccc(Cl)c3)CC2)nc2ccccn12`, the inhibition of aggregation was 32% (inactive) and the nuclei count stood at 90%.

For `Cn1c(=O)c2c(ncn2CC(O)CO)n(C)c1=O` (stereo not given), the nuclei count stood at 90% and the inhibition of aggregation was 15% (inactive).

Consider `CC1(C)S[C@@H]2[C@H](NC(=O)Cc3ccccc3)C(=O)N2[C@H]1C(=O)O`, for which the inhibition of aggregation was 9.3% (inactive) and the nuclei count was found to be 68.8%.

Take `CN(C)C(=O)Oc1ccc[n+](C)c1`: the nuclei count turned out to be 104% and the inhibition of aggregation was -10% (inactive).

Consider `CCCOc1ccc2nc(NC(=O)OC)[nH]c2c1`, for which the inhibition of aggregation was -14.5% (inactive) and the nuclei count was found to be 98.6%.

Consider `OC(CCN1CCCCC1)(c1ccccc1)C1CCCCC1` (stereo not given), for which the nuclei count is 107% and the inhibition of aggregation is 11.9% (inactive).

On to `O=c1c(O)c(-c2ccc(O)cc2O)oc2cc(O)cc(O)c12`, for which the inhibition of aggregation is 2.1% (inactive) and the nuclei count came out at 102%.

As for `COC(=O)Nc1nc2ccc(C(=O)c3ccccc3)cc2[nH]1`, the inhibition of aggregation was -1.2% (inactive) and the nuclei count is 34.6%.

Regarding `CCc1cccc2c3c([nH]c12)C(CC)(CC(=O)O)OCC3` (stereo not given), the nuclei count is 111% and the inhibition of aggregation was 3.6% (inactive).

For `C[N+](C)(C)CCCCCCCCCC[N+](C)(C)C`, the nuclei count amounted to 89.1% and the inhibition of aggregation was -3.9% (inactive).

With `O=C(c1ccc(F)cc1)C1CCN(CCn2c(=O)[nH]c3ccccc3c2=O)CC1`, the inhibition of aggregation is -3.2% (inactive) and the nuclei count was found to be 96.4%.

Turning to `CCN1CCN(C(=O)N[C@@H](C(=O)N[C@@H]2C(=O)N3[C@@H]2SC(C)(C)[C@@H]3C(=O)O)c2ccccc2)C(=O)C1=O`, the nuclei count amounted to 97.2% and the inhibition of aggregation was 2.8% (inactive).

Take `Cc1ncc([N+](=O)[O-])n1CCO`: the inhibition of aggregation was 7.7% (inactive) and the nuclei count came to 76.5%.
